Assay results reported in PubChem BioAssay AID1159580 (chemical genetic matrix, 2015).
Values joined by “and” are separate entries in the source; they are usually repeats but may differ in a detail not shown here. Identical values can stand only once. About 2,000 (36%) of roughly 5,500 compounds were called active. Another 18% or so got no clear call; they are omitted. The list shows a part of the results. Values without a mark were called inactive. Rule as the data show it: active = normalized growth mostly below about 0.91 (no sharp cut-off); inconclusive = no clear call, values can overlap the other calls; inactive = mostly above about 0.92.

Assay: chemical genetic growth profiling, strain panel (AID 1159580);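 also: tested at 20 µM; growth read once vehicle control cultures reached saturation at 30 °C; 1 = growth at the plate median or of vehicle wells; lower values mean less growth of the strain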
Conditions: S. cerevisiae deletion strains, growth OD

## CCCSc1ccc2nc(NC(=O)OC)[nH]c2c1
Locus YAL013W, strain DEP1, active compounds read low
  normalized growth: 0.995
Locus YAL021C, strain ccr4, active compounds read low
  normalized growth: 1.01
Locus YAL026C, strain drs2, active compounds read low
  normalized growth: 1.01
Locus YAL030W, strain snc1, active compounds read low
  normalized growth: 1
Locus YBL061C, strain skt5, active compounds read low
  normalized growth: 1.01
Locus YBR009C, strain hhf1, active compounds read low
  normalized growth: 1.01
Locus YBR021W, strain FUR4, active compounds read low
  normalized growth: 1.2 [resistant] (active)
Locus YBR023C, strain chs3, active compounds read low
  normalized growth: 1.01
Locus YBR171W, strain sec66, active compounds read low
  normalized growth: 1.02
Locus YBR229C, strain ROT2, active compounds read low
  normalized growth: 0.992
Locus YBR231C, strain swc5, active compounds read low
  normalized growth: 0.922
Locus YBR279W, strain paf1, active compounds read low
  normalized growth: 1.01
Locus YCL011C, strain gbp2, active compounds read low
  normalized growth: 1.01
Locus YCL016C, strain dcc1, active compounds read low
  normalized growth: 1.01
Locus YCL029C, strain bik1, active compounds read low
  normalized growth: 0.82 (active)
Locus YCL061C, strain MRC1, active compounds read low
  normalized growth: 1.01
Locus YCL069W, strain vba3, active compounds read low
  normalized growth: 1.01
Locus YCR088W, strain abp1, active compounds read low
  normalized growth: 1.01
Locus YDL005C, strain med2, active compounds read low
  normalized growth: 1.03
Locus YDL035C, strain GPR1, active compounds read low
  normalized growth: 0.99
Locus YDL040C, strain nat1, active compounds read low
  normalized growth: 1.01
Locus YDL074C, strain BRE1, active compounds read low
  normalized growth: 0.866
Locus YDL101C, strain DUN1, active compounds read low
  normalized growth: 0.993
Locus YDL134C, strain PPH21, active compounds read low
  normalized growth: 1.01
Locus YDL185W, strain tfp1, active compounds read low
  normalized growth: 0.93
Locus YDL192W, strain arf1, active compounds read low
  normalized growth: 0.971
Locus YDR001C, strain nth1, active compounds read low
  normalized growth: 1.01
Locus YDR069C, strain doa4, active compounds read low
  normalized growth: 0.998
Locus YDR101C, strain arx1, active compounds read low
  normalized growth: 0.961
Locus YDR137W, strain rgp1, active compounds read low
  normalized growth: 0.862
Locus YDR150W, strain NUM1, active compounds read low
  normalized growth: 0.977
Locus YDR159W, strain sac3, active compounds read low
  normalized growth: 1.04
Locus YDR162C, strain NBP2, active compounds read low
  normalized growth: 0.993
Locus YDR195W, strain ref2
  normalized growth: 1.15 [resistant] (active)
Locus YDR297W, strain sur2, active compounds read low
  normalized growth: 1.01
Locus YDR318W, strain mcm21, active compounds read low
  normalized growth: 0.956
Locus YDR334W, strain swr1, active compounds read low
  normalized growth: 0.962
Locus YDR335W, strain msn5, active compounds read low
  normalized growth: 1.02
Locus YDR388W, active compounds read low
  normalized growth: 0.969
Locus YDR392W, strain spt3, active compounds read low
  normalized growth: 0.967
Locus YDR502C, strain sam2, active compounds read low
  normalized growth: 0.966
Locus YEL003W, strain gim4, active compounds read low
  normalized growth: 0.446 (active)
Locus YEL037C, strain rad23, active compounds read low
  normalized growth: 1
Locus YEL061C, strain CIN8 (second series), active compounds read low
  normalized growth: 1.01
Locus YEL061C, strain CIN8, active compounds read low
  normalized growth: 0.997
Locus YER015W, strain faa2, active compounds read low
  normalized growth: 1
Locus YER016W, strain bim1, active compounds read low
  normalized growth: 1.01
Locus YER110C, active compounds read low
  normalized growth: 0.976
Locus YER111C, strain swi4, active compounds read low
  normalized growth: 1.02
Locus YER155C, strain BEM2 (second series), active compounds read low
  normalized growth: 0.999
Locus YER155C, strain BEM2, active compounds read low
  normalized growth: 0.991
Locus YER167W, strain BCK2, active compounds read low
  normalized growth: 0.988
Locus YFR010W, strain ubp6, active compounds read low
  normalized growth: 1.02
Locus YGL078C, strain dbp3, active compounds read low
  normalized growth: 0.955
Locus YGL086W, strain mad1, active compounds read low
  normalized growth: 0.974
Locus YGL167C, strain pmr1, active compounds read low
  normalized growth: 1.02
Locus YGL173C, strain kem1, active compounds read low
  normalized growth: 1.02
Locus YGL227W, strain vid30, active compounds read low
  normalized growth: 1
Locus YGL240W, strain doc1, active compounds read low
  normalized growth: 1.01
Locus YGL248W, strain PDE1, active compounds read low
  normalized growth: 0.996
Locus YGL253W, strain hxk2, active compounds read low
  normalized growth: 1.01
Locus YGR078C, strain PAC10, active compounds read low
  normalized growth: 0.11 (active)
Locus YGR135W, strain pre9, active compounds read low
  normalized growth: 0.944
Locus YGR229C, strain SMI1, active compounds read low
  normalized growth: 0.968
Locus YGR252W, strain gcn5, active compounds read low
  normalized growth: 1.16
Locus YHR013C, strain ard1, active compounds read low
  normalized growth: 1.01
Locus YHR027C, strain rpn1, active compounds read low
  normalized growth: 1.01
Locus YHR030C, strain SLT2, active compounds read low
  normalized growth: 0.99 and 0.897
Locus YHR079C, strain IRE1 (second series), active compounds read low
  normalized growth: 0.942
Locus YHR079C, strain IRE1, active compounds read low
  normalized growth: 0.933
Locus YHR094C, strain hxt1, active compounds read low
  normalized growth: 0.965
Locus YHR129C, strain ARP1, active compounds read low
  normalized growth: 0.983
Locus YHR142W, strain chs7, active compounds read low
  normalized growth: 1.01
Locus YHR200W, strain rpn10, active compounds read low
  normalized growth: 0.951
Locus YIL066C, strain RNR3, active compounds read low
  normalized growth: 0.98
Locus YIL073C, strain SPO22, active compounds read low
  normalized growth: 0.894
Locus YIL125W, strain kgd1, active compounds read low
  normalized growth: 0.98
Locus YIR030C, strain dcg1, active compounds read low
  normalized growth: 0.983
Locus YJL092W, strain hpr5, active compounds read low
  normalized growth: 1
Locus YJL095W, strain BCK1 (second series), active compounds read low
  normalized growth: 1.01
Locus YJL095W, strain BCK1, active compounds read low
  normalized growth: 0.95 and 0.922
Locus YJL115W, strain asf1, active compounds read low
  normalized growth: 1.02
Locus YJL129C, strain trk1, active compounds read low
  normalized growth: 1.01
Locus YJL134W, strain LCB3, active compounds read low
  normalized growth: 0.992
Locus YJL154C, strain vps35, active compounds read low
  normalized growth: 1
Locus YJL164C, strain tpk1, active compounds read low
  normalized growth: 1.01
Locus YJL166W, strain qcr8, active compounds read low
  normalized growth: 1
Locus YJL168C, strain set2, active compounds read low
  normalized growth: 0.969
Locus YJL187C, strain SWE1 (second series), active compounds read low
  normalized growth: 0.963
Locus YJL187C, strain SWE1, active compounds read low
  normalized growth: 1
Locus YJR043C, strain POL32, active compounds read low
  normalized growth: 0.967
Locus YJR066W, strain TOR1, active compounds read low
  normalized growth: 0.909
